Test results from PubChem BioAssay AID1159580 (chemical genetic matrix, 2015).
“And” between values parts separate entries of the source, which are not always exact repeats. Identical values can stand only once. Among all 5,500 compounds or so, about 2,000 (36%) were called active. Inconclusive results (about 18%) are left out. Rule as the data show it: active = normalized growth mostly below about 0.91 (no sharp cut-off); inconclusive = no clear call, values can overlap the other calls; inactive = mostly above about 0.92. The list shows a part of the results.

Test: chemical genetic growth profiling, strain panel (AID 1159580);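 also: tested at 20 µM; growth read once vehicle control cultures reached saturation at 30 °C; 1 = growth at the plate median or of vehicle wells; lower values mean less growth of the strain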
Conditions: S. cerevisiae deletion strains, growth OD

Measured: normalized growth

O=C(O)c1cc(=O)c2c(Cl)cc(Cl)cc2[nH]1
inactive: locus YAL013W, strain DEP1, hits give low values 1 | locus YAL021C, strain ccr4, hits give low values 1 | locus YAL026C, strain drs2, hits give low values 1.02 | locus YAL030W, strain snc1, hits give low values 1.02 | locus YAL040C, strain CLN3, hits give low values 0.995 | locus YBL061C, strain skt5, hits give low values 1.01 | locus YBR009C, strain hhf1, hits give low values 1 | locus YBR021W, strain FUR4, hits give low values 1 | locus YBR023C, strain chs3, hits give low values 1.02 | locus YBR171W, strain sec66, hits give low values 1.01 | locus YBR229C, strain ROT2, hits give low values 1.01 | locus YBR231C, strain swc5, hits give low values 1.02 | locus YBR279W, strain paf1, hits give low values 1.01 | locus YCL011C, strain gbp2, hits give low values 1.01 | locus YCL016C, strain dcc1, hits give low values 1.01 | locus YCL029C, strain bik1, hits give low values 1.01 | locus YCL061C, strain MRC1 (second series), hits give low values 0.998 | locus YCL061C, strain MRC1, hits give low values 1.02 | locus YCL069W, strain vba3, hits give low values 1 | locus YCR088W, strain abp1, hits give low values 1.01 | locus YDL005C, strain med2, hits give low values 1.01 | locus YDL035C, strain GPR1, hits give low values 1.01 | locus YDL040C, strain nat1, hits give low values 1.01 | locus YDL074C, strain BRE1, hits give low values 1 | locus YDL101C, strain DUN1, hits give low values 1.01 | locus YDL134C, strain PPH21, hits give low values 1.02 | locus YDL185W, strain tfp1, hits give low values 1.01 | locus YDL192W, strain arf1, hits give low values 1.02 | locus YDR001C, strain nth1, hits give low values 1.01 | locus YDR069C, strain doa4, hits give low values 1.02 | locus YDR101C, strain arx1, hits give low values 1.03 | locus YDR137W, strain rgp1, hits give low values 1.02 | locus YDR150W, strain NUM1, hits give low values 0.999 | locus YDR159W, strain sac3, hits give low values 1.01 | locus YDR162C, strain NBP2, hits give low values 1.02 | locus YDR195W, strain ref2 1.02 | locus YDR297W, strain sur2, hits give low values 1.01 | locus YDR318W, strain mcm21, hits give low values 1.02 | locus YDR334W, strain swr1, hits give low values 1.01 | locus YDR335W, strain msn5, hits give low values 1.01 | locus YDR363W, strain ESC2, hits give low values 0.974 | locus YDR388W, hits give low values 1.01 | locus YDR392W, strain spt3, hits give low values 0.979 | locus YDR502C, strain sam2, hits give low values 1.01 | locus YEL003W, strain gim4, hits give low values 1.01 | locus YEL037C, strain rad23, hits give low values 1.01 | locus YEL061C, strain CIN8 (second series), hits give low values 1.01 | locus YEL061C, strain CIN8, hits give low values 1 | locus YER002W, strain NOP16, hits give low values 1 | locus YER015W, strain faa2, hits give low values 1.02 | locus YER016W, strain bim1, hits give low values 1.01 | locus YER110C, hits give low values 1.03 | locus YER111C, strain swi4, hits give low values 1.02 | locus YER155C, strain BEM2 (second series), hits give low values 1.03 | locus YER155C, strain BEM2, hits give low values 0.994 | locus YER167W, strain BCK2, hits give low values 1 | locus YFR010W, strain ubp6, hits give low values 1.02 | locus YGL078C, strain dbp3, hits give low values 1.01 | locus YGL086W, strain mad1, hits give low values 1.02 | locus YGL167C, strain pmr1, hits give low values 1.02 | locus YGL173C, strain kem1, hits give low values 1.02 | locus YGL227W, strain vid30, hits give low values 1.01 | locus YGL240W, strain doc1, hits give low values 1.02 | locus YGL248W, strain PDE1, hits give low values 1.01 | locus YGL253W, strain hxk2, hits give low values 1.02 | locus YGR078C, strain PAC10, hits give low values 1 | locus YGR135W, strain pre9, hits give low values 1.03 | locus YGR229C, strain SMI1, hits give low values 1.05 and 0.981 | locus YGR252W, strain gcn5, hits give low values 1 | locus YHR013C, strain ard1, hits give low values 0.987 | locus YHR027C, strain rpn1, hits give low values 1.02 | locus YHR030C, strain SLT2, hits give low values 1 | locus YHR079C, strain IRE1 (second series), hits give low values 1.01 | locus YHR094C, strain hxt1, hits give low values 1.02 | locus YHR129C, strain ARP1, hits give low values 1.01 | locus YHR142W, strain chs7, hits give low values 1.02 | locus YHR200W, strain rpn10, hits give low values 1.01 | locus YIL066C, strain RNR3, hits give low values 1.01 | locus YIL073C, strain SPO22, hits give low values 1.04 | locus YIL125W, strain kgd1, hits give low values 1.01 | locus YIR030C, strain dcg1, hits give low values 1.01 | locus YJL092W, strain hpr5, hits give low values 1.01 | locus YJL095W, strain BCK1 (second series), hits give low values 1.01 | locus YJL095W, strain BCK1, hits give low values 0.998 | locus YJL115W, strain asf1, hits give low values 1.01 | locus YJL129C, strain trk1, hits give low values 1.01 | locus YJL134W, strain LCB3, hits give low values 1.01 | locus YJL154C, strain vps35, hits give low values 1.01 | locus YJL164C, strain tpk1, hits give low values 1.01 | locus YJL166W, strain qcr8, hits give low values 1.02 | locus YJL168C, strain set2, hits give low values 1.02 | locus YJL187C, strain SWE1 (second series), hits give low values 1
